Ten compounds from PubChem BioAssay (Tox21) can be followed below.

Assay [1] is described as follows: qHTS assay to identify small molecule agonists of the estrogen receptor alpha (ER-alpha) signaling pathway in the presence of an antagonist - cell viability counter screen (AID 1259386).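 Also: series mostly up to about 92 µM; cells exposed to compounds for 22 h at 37 °C before the viability read; % is scaled to controls: 0 for no effect and ±100 for the full control effect; nearly all actives have a fitted effect of over 30% in size.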 The method in brief: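 Cytotoxicity was measured in parallel with the ERE-luciferase agonist screen, in the same wells. The cells were VM7Luc4E2, which endogenously express ER-alpha, and treatment was with compounds plus 10.0nM ICI-182,780 for 22hr.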

Assay [2] has as its target Progesterone receptor (Homo sapiens) (UniProt P06401). The assay can be described thus: qHTS assay to identify small molecule agonists of the progesterone receptor (PR) signaling pathway (AID 1346784; calls by dose curve; also: % is scaled to controls: 0 for no effect and ±100 for the full control effect; nearly all actives have a fitted effect of over 30% in size). The method in brief:
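PR-UAS-bla HEK 293T cells (beta-lactamase reporter under UAS) in 2% charcoal-stripped FBS, dosed with 23 nL compound after 6 hr, incubated 16hr at 37C. LiveBLAzer B/G FRET substrate added, fluorescence read after 2 hours.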

A short description of assay [3]: qHTS assay to identify small molecule antagonists of the progesterone receptor (PR) signaling pathway - cell viability counter screen (AID 1346798). Also: series mostly up to about 92 µM; % is scaled to controls: 0 for no effect and ±100 for the full control effect; nearly all actives have a fitted effect of over 50% in size. The gist of the method: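 PR-UAS-bla HEK293T cells, 3,000/well in 2% charcoal-stripped FBS medium, dosed with compounds plus R5020 agonist and incubated 16 h at 37C. Viability then measured in the same wells by CellTiter-Glo luminescence after 30 min at RT.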

Assay [4] in a line: qHTS assay to identify small molecule agonists of the progesterone receptor (PR) signaling pathway - cell viability counter screen (AID 1346799; calls by dose curve; also: % is scaled to controls: 0 for no effect and ±100 for the full control effect; nearly all actives have a fitted effect of over 45% in size). The method in brief:
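Counter screen in the PR-UAS-bla HEK293T wells (2% charcoal-stripped FBS, 16 h compound exposure at 37 C) after the bla read. CellTiter-Glo added, 30 min at room temperature, luminescence read as cell viability.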

Assay [5] can be described thus: qHTS assay to identify small molecule antagonists of the TGF-beta/Smad signaling pathway - cell viability counter screen (AID 1346824). Also: % is scaled to controls: 0 for no effect and ±100 for the full control effect; nearly all actives have a fitted effect of over 50% in size. The gist of the method: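 SBE-bla HEK 293T cells, incubated overnight, then compound plus 0.25 ng/mL TGF-beta1 (stock added) for 5 hr at 37 C. Viability was read in the same wells by CellTiter-Glo luminescence after 30 min at room temperature.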

A short description of assay [6]: qHTS assay to identify small molecule agonists of the TGF-beta/Smad signaling pathway - cell viability counter screen (AID 1346829). Also: top concentration of the series differs between compounds; % is scaled to controls: 0 for no effect and ±100 for the full control effect; nearly all actives have a fitted effect of over 45% in size. The method in brief: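 After overnight seating at 37 C and 5% CO2, reporter cells got compounds for 5 hr and FRET substrate for 2 hr; cell viability then came from CellTiter-Glo luminescence.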
Assay [7] in a line: qHTS assay to identify small molecule agonists of the TGF-beta/Smad signaling pathway (AID 1346859; active = well fitted activation curve with a large enough effect in the signal ratio in the repeat runs, not every such curve was filed as active; the % refers to the signal ratio; also: series mostly up to about 77 µM; % is scaled to controls: 0 for no effect and ±100 for the full control effect). The method in brief:
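SBE-bla HEK293T cells plated overnight, then compound exposure for 5 h at 37 C. Beta-lactamase reporter read with LiveBLAzer B/G FRET substrate after 2 h at room temperature, fluorescence at 405 nm excitation, 460/530 nm emission.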

In assay [8] the target is Thyrotropin-releasing hormone receptor (Homo sapiens) (UniProt P34981). Put plainly: qHTS assay to identify small molecule antagonists of the thyrotropin-releasing hormone receptor (TRHR) signaling pathway (AID 1346877; active = well fitted inhibition curve with a large enough effect in the repeat runs, not every such curve was filed as active; also: series mostly up to about 51 µM; % is scaled to controls: 0 for no effect and ±100 for the full control effect). The method in brief: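 Antagonism is measured as suppression of the calcium response to 1 nM TRH in TRHR-HEK293 cells that have been dye-loaded for 2 h at 37 °C after overnight plating. Each compound is tested at 15 concentrations in triplicate.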

Assay [9] shares this target. The assay can be described thus: qHTS assay to identify small molecule agonists of the thyrotropin-releasing hormone receptor (TRHR) signaling pathway (AID 1346891; calls by dose curve; also: series mostly up to about 58 µM; % is scaled to controls: 0 for no effect and ±100 for the full control effect). The gist of the method:
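HEK293 cells expressing TRHR plated 18 h at 37 C/5% CO2, calcium dye-loaded 2 h at 37 C, then compound added (agonist mode); kinetic calcium fluorescence read 3 min at 1 s intervals; 15 concentrations in triplicate.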

Assay [10] is described as follows: Human pregnane X receptor (PXR) small molecule agonists, qHTS cell viability counter screen (AID 1346977). Also: % is scaled to controls: 0 for no effect and ±100 for the full control effect; nearly all actives have a fitted effect of over 50% in size. The gist of the method: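 PXR-Luc HepG2 cells (2,000/well, 5% charcoal-stripped FBS) preincubated 5 hr, then exposed to compounds 24 hr at 37 C. Viability read in the same wells by CellTiter-Fluor fluorescence, reagent added at 23 hr, 1 hr incubation.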
The nature of assay [11]: Caspase-3/7 induction in HepG2 cells by small molecules, qHTS assay (AID 1346978). Also: % is scaled to controls: 0 for no effect and ±100 for the full control effect; nearly all actives have a fitted effect of over 15% in size. The method in brief: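 Wild-type HepG2 cells, 2,000/well, settled 5 hr at 37 C and 5% CO2, then compound-treated for 17 hr; caspase-3/7 activity read by luminescent Caspase-Glo 3/7 after 30 min at room temperature.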
Assay [12] is described as follows: Caspase-3/7 induction in CHO-K1 cells by small molecules, qHTS assay (AID 1346980). Also: % is scaled to controls: 0 for no effect and ±100 for the full control effect; nearly all actives have a fitted effect of over 15% in size. The gist of the method:
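Wild-type CHO-K1 cells exposed to compounds for 17hr at 37 C, 5% CO2. Caspase-3/7 activity then measured by Caspase-Glo 3/7 luminescence after 30min at room temperature.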

A short description of assay [13]: Caspase-3/7 induction in HepG2 cells by small molecules, qHTS cell viability counter screen (AID 1346981). Also: series mostly up to about 92 µM; % is scaled to controls: 0 for no effect and ±100 for the full control effect; nearly all actives have a fitted effect of over 30% in size. The method in brief:
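Cell viability is measured as a cytotoxicity counter screen alongside the Caspase-Glo 3/7 readout in identical wells. Wild-type HepG2 cells are treated with test compounds for 16 hr at 37 C before CellTiter-Fluor addition and a 1-hr incubation.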

For assay [14], the target named is Nuclear receptor subfamily 1 group I member 2 (Homo sapiens) (UniProt O75469). The assay can be described thus: Human pregnane X receptor (PXR) small molecule agonists, qHTS assay (AID 1346982). Also: nearly all actives have a fitted effect of over 35% in size. Also: potency is read from the fitted curve at half-maximal effect. As to activation: % is scaled to controls: 0 for no effect and ±100 for the full control effect. The method in brief: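 Cells: HepG2 stably carrying PXR-Luc. Medium held 5% charcoal-stripped FBS. Compounds in DMSO added after 5 hr plating, incubated 24 hr, then luminescence quantified with ONE-Glo.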

Assay [15] can be described thus: Caspase-3/7 induction in CHO-K1 cells by small molecules, qHTS cell viability counter screen (AID 1346979). Also: % is scaled to controls: 0 for no effect and ±100 for the full control effect; nearly all actives have a fitted effect of over 35% in size. The method in brief: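 Wild-type CHO-K1 cells (1,500/well) treated with compound after 5 h plating; after 16 h at 37C, viability read as CellTiter-Fluor fluorescence following 1 h reagent incubation, in the same wells as the caspase read.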
Assay [16] has as its target Acetylcholinesterase (Homo sapiens) (UniProt P22303). The assay can be described thus: Acetylcholinesterase (AChE) small molecule antagonists: colormetric cell-based qHTS assay (AID 1347395; calls by dose curve; also: % is scaled to controls: 0 for no effect and ±100 for the full control effect; nearly all actives have a fitted effect of over 30% in size). The gist of the method: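 SH-SY5Y cells attached overnight, exposed to compound 30 min at 37 C, then given DTNB/acetylthiocholine; after 90 min at 37 C, colorimetric thiocholine read gives cellular AChE activity.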

For assay [17], the target named is Progesterone receptor (Homo sapiens) (UniProt P06401). The assay can be described thus: qHTS assay to identify small molecule antagonists of the progesterone receptor (PR) signaling pathway (AID 1346795; active = well fitted inhibition curve with a large enough effect in the signal ratio in the repeat runs, not every such curve was filed as active; the % refers to the signal ratio; also: potency is read from the fitted curve at half-maximal effect). The method in brief:
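PR-UAS-bla HEK293T cells with beta-lactamase reporter under UAS control, in 2% charcoal-stripped FBS, treated with compounds plus 1 nM promegestone (R5020, final) for 16 hr at 37C. Read-out: FRET beta-lactamase substrate fluorescence after 2 hr at room temperature.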

Assay [18] has as its target Nuclear receptor subfamily 1 group I member 2 (Rattus norvegicus) (UniProt Q9R1A7). Put plainly: Rat pregnane X receptor (rPXR) activation by small molecules, qHTS assay (AID 1346983). Also: % is scaled to controls: 0 for no effect and ±100 for the full control effect; nearly all actives have a fitted effect of over 20% in size. Particulars: rPXR luciferase reporter cells, One-Glo luminescence, 24 h; max activation: active compounds read high. The method in brief: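 Cell-based rPXR activation assay: rPXR cells, 2,000 per well, rested 5hr at 37 C, then exposed to compounds in DMSO for 24 hr at 37 C. Luciferase activity read by One-Glo luminescence after 30 min at room temperature.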

The target of assay [19] is Nuclear receptor subfamily 1 group I member 2 (Homo sapiens) (UniProt O75469). The assay can be described thus: Human pregnane X receptor (PXR) activation by small molecules, qHTS assay (AID 1346985). Also: potency is read from the fitted curve at half-maximal effect; nearly all actives have a fitted effect of over 40% in size. The gist of the method:
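DPX-2 cells (HepG2 co-transfected with a PXR response element and a CYP3A4-promoter luciferase construct) were seeded at 2,000 per well, rested 5 hr at 37C, then exposed to DMSO-dissolved compounds for 24 hr. Activation was read as luciferase luminescence.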

Molecules are shown by their SMILES. Values without a mark were called inactive. Records with an inconclusive call do not appear. The source made the active and inactive calls. Unless noted, calls follow the shape of the dose curve; as a rule, active = well fitted curve in the direction sought with a large enough effect in the repeat runs; inconclusive = weak or mixed curves; inactive = no such curve, though single readings can be large; an effect the other way counts as inactive or inconclusive.

Chain of Acetylcholinesterase (Homo sapiens) (P22303 whole entry, looked up): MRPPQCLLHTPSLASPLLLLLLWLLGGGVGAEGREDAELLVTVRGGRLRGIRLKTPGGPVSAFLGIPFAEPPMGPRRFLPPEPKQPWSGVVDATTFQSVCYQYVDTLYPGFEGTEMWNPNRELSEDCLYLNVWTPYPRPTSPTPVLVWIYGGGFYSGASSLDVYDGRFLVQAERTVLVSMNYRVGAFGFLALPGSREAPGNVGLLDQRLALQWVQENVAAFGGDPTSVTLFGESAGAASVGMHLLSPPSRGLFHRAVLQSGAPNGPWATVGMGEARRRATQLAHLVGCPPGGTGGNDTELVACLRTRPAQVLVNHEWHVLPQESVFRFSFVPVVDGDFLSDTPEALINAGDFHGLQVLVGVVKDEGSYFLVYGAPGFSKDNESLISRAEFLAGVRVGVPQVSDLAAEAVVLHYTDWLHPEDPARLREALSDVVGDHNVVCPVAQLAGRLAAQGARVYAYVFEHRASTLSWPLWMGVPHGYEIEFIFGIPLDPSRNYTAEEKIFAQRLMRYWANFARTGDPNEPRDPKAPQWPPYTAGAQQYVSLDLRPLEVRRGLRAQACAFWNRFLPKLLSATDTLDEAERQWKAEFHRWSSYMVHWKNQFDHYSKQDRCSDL
Chain of Thyrotropin-releasing hormone receptor (Homo sapiens) (P34981 whole entry, looked up): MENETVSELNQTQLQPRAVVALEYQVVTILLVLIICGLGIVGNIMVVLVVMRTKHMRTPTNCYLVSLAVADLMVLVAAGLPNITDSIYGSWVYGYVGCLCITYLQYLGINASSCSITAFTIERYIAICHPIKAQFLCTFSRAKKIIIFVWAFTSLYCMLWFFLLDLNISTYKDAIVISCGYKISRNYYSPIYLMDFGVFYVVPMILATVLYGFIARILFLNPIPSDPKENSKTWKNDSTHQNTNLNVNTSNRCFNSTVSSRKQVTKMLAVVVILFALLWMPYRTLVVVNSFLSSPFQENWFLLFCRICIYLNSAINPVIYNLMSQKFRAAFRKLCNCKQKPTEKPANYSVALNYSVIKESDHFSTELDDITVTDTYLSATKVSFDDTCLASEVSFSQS
Chain of Progesterone receptor (Homo sapiens) (P06401 whole entry, looked up): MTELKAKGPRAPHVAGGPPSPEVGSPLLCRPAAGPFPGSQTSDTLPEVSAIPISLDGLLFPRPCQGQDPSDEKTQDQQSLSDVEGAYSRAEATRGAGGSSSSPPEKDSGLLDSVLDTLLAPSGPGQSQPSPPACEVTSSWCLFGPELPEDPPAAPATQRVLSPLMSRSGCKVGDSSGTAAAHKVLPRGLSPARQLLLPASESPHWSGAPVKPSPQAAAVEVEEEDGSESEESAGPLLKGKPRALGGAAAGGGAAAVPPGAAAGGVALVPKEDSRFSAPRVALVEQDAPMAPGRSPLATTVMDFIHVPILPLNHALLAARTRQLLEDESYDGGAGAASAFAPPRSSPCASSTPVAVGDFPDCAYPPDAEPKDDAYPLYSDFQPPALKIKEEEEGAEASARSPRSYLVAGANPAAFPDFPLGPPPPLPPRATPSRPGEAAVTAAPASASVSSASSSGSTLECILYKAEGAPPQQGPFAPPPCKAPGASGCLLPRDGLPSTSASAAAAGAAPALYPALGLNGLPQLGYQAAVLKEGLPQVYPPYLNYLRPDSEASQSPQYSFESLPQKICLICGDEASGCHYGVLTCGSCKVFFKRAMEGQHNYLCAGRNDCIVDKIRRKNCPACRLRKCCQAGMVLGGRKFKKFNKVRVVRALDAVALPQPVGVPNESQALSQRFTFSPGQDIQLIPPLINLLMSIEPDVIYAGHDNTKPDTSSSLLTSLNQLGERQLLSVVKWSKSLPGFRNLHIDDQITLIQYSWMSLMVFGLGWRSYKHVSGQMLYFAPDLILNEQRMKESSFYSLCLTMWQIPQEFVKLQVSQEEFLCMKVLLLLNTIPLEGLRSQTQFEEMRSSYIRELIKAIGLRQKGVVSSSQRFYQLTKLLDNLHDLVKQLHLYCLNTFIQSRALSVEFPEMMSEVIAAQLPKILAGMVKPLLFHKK
Chain of Nuclear receptor subfamily 1 group I member 2 (Homo sapiens) (O75469 whole entry, looked up): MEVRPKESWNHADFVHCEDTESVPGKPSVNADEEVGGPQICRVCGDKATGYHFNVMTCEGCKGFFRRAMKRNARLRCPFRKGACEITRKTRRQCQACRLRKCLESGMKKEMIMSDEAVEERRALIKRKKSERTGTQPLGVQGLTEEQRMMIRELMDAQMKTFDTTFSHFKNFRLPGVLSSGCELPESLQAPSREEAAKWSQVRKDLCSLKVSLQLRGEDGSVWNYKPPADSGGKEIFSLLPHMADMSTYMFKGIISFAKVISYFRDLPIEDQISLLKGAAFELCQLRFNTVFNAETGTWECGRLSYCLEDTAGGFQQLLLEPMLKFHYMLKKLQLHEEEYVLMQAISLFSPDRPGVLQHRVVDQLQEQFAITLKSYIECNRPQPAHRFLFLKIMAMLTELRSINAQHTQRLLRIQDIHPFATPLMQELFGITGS
Chain of Nuclear receptor subfamily 1 group I member 2 (Rattus norvegicus) (Q9R1A7 whole entry, looked up): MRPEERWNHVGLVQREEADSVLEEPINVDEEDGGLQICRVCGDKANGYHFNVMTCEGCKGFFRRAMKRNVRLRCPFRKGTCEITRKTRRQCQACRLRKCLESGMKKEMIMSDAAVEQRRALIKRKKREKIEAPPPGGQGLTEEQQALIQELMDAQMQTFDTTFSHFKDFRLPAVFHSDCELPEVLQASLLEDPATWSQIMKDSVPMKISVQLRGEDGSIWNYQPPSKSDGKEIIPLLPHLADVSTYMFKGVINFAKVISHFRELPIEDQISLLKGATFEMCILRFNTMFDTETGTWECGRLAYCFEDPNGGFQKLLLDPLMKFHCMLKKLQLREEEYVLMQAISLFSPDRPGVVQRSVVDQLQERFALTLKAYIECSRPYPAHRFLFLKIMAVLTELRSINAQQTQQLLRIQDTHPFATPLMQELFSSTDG

For `CCN(CC)c1nc(C)cc(OP(=S)(OC)OC)n1`, the Potency entry in assay [1], in assay [2], in assay [3], in [4], in assay [5] and in assay [10] was “inactive” throughout. The Potency entry in assay [11], in [12], in assay [13] and in assay [14] was “inactive” each time. Also, the result in assay [6], in assay [7], in assay [8] and in [9] was inactive.
As to `CC(N)=S`, the Potency result in assay [1], in assay [2], in assay [3], in [4], in [5] and in [10] was “inactive” throughout. Further, the Potency entry in assay [11], in assay [15], in [12] and in assay [16] was “inactive” in each case. Moreover, the compound was classed as inactive in assay [6], in assay [7], in assay [8] and in assay [9].
For the compound `Cc1ccccc1CO[C@@H]1C[C@@]2(C(C)C)CC[C@]1(C)O2`, the Potency entry in assay [1], in [2], in assay [3], in [4], in assay [5] and in assay [10] was “inactive” each time. The Potency result in assay [11], in [15], in assay [12], in [13] and in assay [16] was “inactive” in each case. Moreover, the outcome in assay [6], in assay [7], in assay [8] and in assay [9] was inactive.
Turning to `CC(CCc1ccccc1)NC(C)C(O)c1ccc(O)cc1` (stereo unspecified), the Potency entry in assay [1], in [2], in [3], in assay [4], in assay [5] and in assay [11] was “inactive” in each case. Besides, the Potency result in assay [15], in [13], in [14] and in [16] was “inactive” each time. Also, the result in assay [6] and in [7] was inactive.
In the case of `NC(=S)C(N)=S`, the Potency entry in assay [1], in assay [2], in assay [17], in assay [5], in [10] and in [11] was “inactive” throughout. In addition, the Potency entry in assay [15], in [12], in assay [13] and in assay [16] was “inactive” in each case. The compound was called inactive in assay [6] and in assay [7].
Consider `CC(Cl)(Cl)[N+](=O)[O-]`, for which the Potency result in assay [1], in assay [2], in assay [3], in [4], in assay [5] and in [10] was “inactive” each time. The Potency result in assay [11], in assay [15], in assay [12], in [13], in assay [14] and in [16] was “inactive” throughout. Besides, the call in [6], in [7], in [8] and in assay [9] was inactive.
As for `[As]#[In]`, the Potency result in [1], in assay [2], in assay [3], in assay [4], in [5] and in assay [10] was “inactive” in each case. Besides, the Potency result in [11], in [15], in [12], in [14] and in assay [16] was “inactive” in each case. Further, the compound was called inactive in [6], in assay [7], in assay [8] and in assay [9].
Take `Nc1cc2c3c(c1)C(c1ccccc1)=N[C@@H](NC(=O)c1cccnc1)C(=O)N3CC2`: the Potency entry in assay [1], in assay [2], in [17], in assay [4], in assay [5] and in [10] was “inactive” throughout. Also, the Potency entry in assay [11], in assay [12], in assay [13] and in assay [16] was “inactive” in each case. Further, the compound was called inactive in [6] and in [7].
Consider `CN1C(=S)CN=C(c2ccccc2)c2cc(Cl)ccc21`, for which the Potency result in assay [1], in assay [2], in assay [5], in assay [10], in assay [11] and in assay [15] was “inactive” each time. Also, the Potency result in assay [12], in assay [13] and in [16] was “inactive” each time. Further, the Potency in assay [17] is 21.1 µM (active); in assay [14], 26.6 µM (active); in assay [19] it was 14.1 µM (active). The outcome in [7], in [8] and in assay [9] was inactive. In addition, the max activation in [18] is -0.756%.
Consider `O=C1OC(=O)C2C1C1(Cl)C(Cl)=C(Cl)C2(Cl)C1(Cl)Cl` (stereo unspecified), for which the Potency entry in assay [1], in assay [17], in [3], in assay [4], in assay [5] and in assay [10] was “inactive” in each case. Further, the Potency entry in [11], in assay [15], in assay [12], in [13], in [14] and in assay [16] was “inactive” in each case. Moreover, the compound was classed as inactive in assay [7], in assay [8] and in [9].
